Data: the supplement of paper PMC10646978
± gives the standard deviation.

Key:
Conditions in all cases: modulator concentration 10 µM
[1] = system: RAW-Dual (murine macrophage reporter line); experiment: NF-kB reporter (SEAP) activity fold change vs agonist alone; higher = enhanced NF-kB activity
How it was run: (§1)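 RAW-Dual murine macrophage reporter cells were seeded at 50 000 per well in 384-well plates and pre-incubated 1 hour at 37 °C with compound pin-transferred to 10 μM final. After 1 hour, a PRR agonist was added and cells incubated overnight. Supernatant NF-κB (SEAP, QUANTI-Blue, 620 nm absorbance) and IRF (Lucia luciferase, QUANTI-Luc, luminescence) signals were divided by the mean agonist-only control on the same plate to give fold change. Two replicate plates were averaged, with errors by propagation.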

[2] = system: RAW-Dual (murine macrophage reporter line); experiment: IRF reporter (Lucia luciferase) activity fold change vs agonist alone; higher = enhanced IRF activity
How it was run: as §1

[3] = system: RAW-Dual (murine macrophage reporter line); experiment: viability score (confluency relative to resting cells, overnight) (fraction); higher = more viable, active = viable (0.7 or more)
How it was run: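 Two confluency masks, generated with IncuCyte software over all imaged wells, were applied to IncuCyte images of RAW-Dual macrophages. The cells, in 384-well plates, had been exposed overnight to 10 μM final compound. The viability score is confluency as a fraction of resting cells, and a compound met the cutoff only with both masks above 70% of resting cells.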

[4] = agonist: CpG ODN 1826 0.5 ug/mL

SMILES | NF-kB reporter [1, 4] | NF-kB reporter ([1]; agonist: LPS 0.1 ug/mL) | NF-kB reporter ([1]; agonist: MPLA […]) | IRF reporter ([2]; agonist: 3'3'-cGAMP 10 ug/mL) | IRF reporter ([2]; agonist: LPS 0.1 ug/mL) | IRF reporter ([2]; agonist: MPLA […]) | viability score [3]
Cl.Cl.Cn1cc(CNCC2CCN(c3ncc(C(=O)NO)cn3)CC2)c2ccccc21 | 1.84 ± 0.11 | 1.72 ± 0.15 | 2.69 ± 0.12 | 0.067 ± 0.0071 | 0.396 ± 0.025 | 0.692 ± 0.054 | 0.0605 (inactive)
Cc1cc(O)c(C(C)C)cc1NC(=O)c1cc(C(C)(C)C)oc1C | 1.22 ± 0.12 | 0.884 ± 0.083 | 1.76 ± 0.13 | 0.562 ± 0.025 | 0.998 ± 0.048 | 2.71 ± 0.29 | 0.797 (active)
CN(Cc1cnc2nc(N)nc(N)c2n1)c1ccc(C(=O)NC(CCC(=O)O)C(=O)O)cc1 (configuration not stated) [Prestw-373] | 0.987 ± 0.24 | 0.701 ± 0.04 | 0.87 ± 0.072 | 0.614 ± 0.037 | 1.16 ± 0.19 | 1.01 ± 0.13 | 0.791 (active)
c1ccc(C2=Nc3ccccc3N=C(c3ccccc3)c3ccccc32)cc1 | 0.676 ± 0.039 | 1.18 ± 0.13 | 1.08 ± 0.066 | 0.914 ± 0.036 | 1.2 ± 0.1 | 1.01 ± 0.096 | 0.979 (active)
C[C@H](Nc1ncnc2[nH]cnc12)c1cc2cccc(Cl)c2c(=O)n1-c1ccccc1 | 0.557 ± 0.042 | 0.808 ± 0.054 | 0.859 ± 0.024 | 0.728 ± 0.041 | 0.991 ± 0.095 | 1.1 ± 0.093 | 0.906 (active)
CC(C)Nc1cc(-c2c[nH]c(C(=O)N[C@H](CO)c3cccc(Cl)c3)c2)c(Cl)cn1 | 0.208 ± 0.012 | 0.0734 ± 0.0045 | 0.158 ± 0.01 | 0.677 ± 0.022 | 1.46 ± 0.12 | 0.62 ± 0.093 | 0.742 (active)
COC(=O)C1=C(C)NC(=Cc2c(F)cccc2Cl)C1=O | 0.944 ± 0.17 | 0.966 ± 0.077 | 0.963 ± 0.11 | 0.876 ± 0.023 | 1.23 ± 0.19 | 1.13 ± 0.16 | 0.985 (active)
COC(=O)C1=C(C)NC(=O)CC1c1ccc(Cl)c(Cl)c1 (configuration not stated) | 0.982 ± 0.075 | 0.801 ± 0.065 | 0.957 ± 0.094 | 1.06 ± 0.036 | 1.16 ± 0.15 | 1.23 ± 0.19 | 1.01 (active)
O=C(Cn1ncccc1=O)N1Cc2cnc(N3CCOCC3)nc2C1 | 0.942 ± 0.082 | 1.1 ± 0.1 | 0.938 ± 0.042 | 0.956 ± 0.058 | 1.16 ± 0.21 | 1.09 ± 0.31 | 0.998 (active)
CC(C)(C(=O)c1cccnc1)c1cccnc1 [Prestw-904] | 1.05 ± 0.092 | 0.894 ± 0.073 | 0.939 ± 0.057 | 0.995 ± 0.054 | 0.956 ± 0.12 | 0.901 ± 0.23 | 0.997 (active)
c1ccc(CCn2c3ccccc3c3nnc(SCCN4CCCCC4)nc32)cc1 | 0.232 ± 0.018 | 1.05 ± 0.061 | 1.02 ± 0.061 | 0.81 ± 0.075 | 1.57 ± 0.17 | 1.57 ± 0.11 | 1.01 (active)
O=C1CCC(=O)N1C1CC2CCC(C1)N2C(=O)c1cnccn1 (configuration not stated) | 0.892 ± 0.056 | 0.903 ± 0.081 | 1.06 ± 0.057 | 1.03 ± 0.053 | 1.22 ± 0.19 | 1.31 ± 0.41 | 0.954 (active)
NCCCCC(NC(CCc1ccccc1)C(=O)O)C(=O)N1CCCC1C(=O)O (configuration not stated) | 1.33 ± 0.32 | 0.955 ± 0.083 | 1.03 ± 0.088 | 0.947 ± 0.032 | 1.09 ± 0.13 | 1.02 ± 0.13 | 0.998 (active)
CCCCCCC=CCCCCCCCc1cccc(O)c1C(=O)O | 0.897 ± 0.067 | 0.987 ± 0.069 | 0.96 ± 0.029 | 0.774 ± 0.043 | 0.991 ± 0.12 | 1.06 ± 0.14 | 1 (active)
CCOC(=O)C1=C(C)NC(C)=C(C(=O)OC)C1c1ccc([N+](=O)[O-])cc1 (configuration not stated) | 0.97 ± 0.24 | 1.01 ± 0.12 | 1.13 ± 0.23 | 1.16 ± 0.049 | 1.01 ± 0.21 | 1.09 ± 0.21 | 0.985 (active)
COc1ccc(CCn2c(C)c(C)n3c4c(=O)n(CCC(C)C)c(=O)n(C)c4nc23)cc1OC | 0.95 ± 0.07 | 1.01 ± 0.12 | 1.15 ± 0.14 | 1.03 ± 0.048 | 1.37 ± 0.24 | 1.57 ± 0.44 | 0.95 (active)
NN=C1CCCc2c1[nH]c1ccc(Cl)cc21 | 1.07 ± 0.11 | 1.04 ± 0.081 | 1.05 ± 0.056 | 0.505 ± 0.13 | 0.95 ± 0.076 | 0.873 ± 0.12 | 0.99 (active)
Clc1ccc(-c2nc(N3CCCCC3)nc3ccccc23)cc1 | 0.444 ± 0.033 | 0.975 ± 0.051 | 1.09 ± 0.041 | 0.839 ± 0.047 | 0.953 ± 0.073 | 1.39 ± 0.12 | 0.993 (active)
Cc1ccc(COc2cccc(C=C3SC(=S)NC3=O)c2)cc1 | 0.611 ± 0.06 | 0.803 ± 0.13 | 0.992 ± 0.088 | 0.793 ± 0.08 | 1.18 ± 0.069 | 1.3 ± 0.11 | 1.02 (active)
CCOC(=O)C1=C(C)NC(C)=C(C(=O)OC)C1c1ccco1 (configuration not stated) | 1.03 ± 0.17 | 0.955 ± 0.1 | 1.03 ± 0.086 | 0.95 ± 0.037 | 1.14 ± 0.18 | 1.2 ± 0.25 | 1.01 (active)
Clc1ccccc1C1Nc2cccc3cccc(c23)N1 | 1.04 ± 0.092 | 0.898 ± 0.091 | 0.867 ± 0.084 | 0.684 ± 0.06 | 0.967 ± 0.14 | 0.792 ± 0.14 | 0.97 (active)
CC1=C(C(=O)OCc2ccc3c(c2)OCO3)C(c2ccc(Cl)c(Cl)c2)NC(=O)N1 (configuration not stated) | 1.04 ± 0.17 | 1.13 ± 0.083 | 1.11 ± 0.1 | 0.458 ± 0.025 | 0.712 ± 0.093 | 0.772 ± 0.15 | 1.01 (active)
COc1ccc(-c2noc(-c3ccc(=O)n(Cc4ncc(C)c(OC)c4C)c3)n2)cc1F | 0.91 ± 0.058 | 0.944 ± 0.083 | 1.06 ± 0.073 | 0.961 ± 0.044 | 1.17 ± 0.24 | 1.31 ± 0.51 | 0.956 (active)
CCC1=C(C)CN(C(=O)NCCc2ccc(S(=O)(=O)NC(=O)N[C@H]3CC[C@H](C)CC3)cc2)C1=O | 1.08 ± 0.085 | 1.08 ± 0.062 | 1.03 ± 0.066 | 1.22 ± 0.23 | 0.95 ± 0.067 | 0.915 ± 0.14 | 0.996 (active)
CC12CC3CC(C)(C1)CC(CNC(=O)c1ccc([N+](=O)[O-])cc1)(C3)C2 | 1.1 ± 0.1 | 0.895 ± 0.065 | 0.957 ± 0.09 | 0.999 ± 0.032 | 1.38 ± 0.22 | 1.48 ± 0.37 | 1 (active)
NC12CC3CC(CC(C3)C1)C2 | 1.19 ± 0.31 | 1.09 ± 0.066 | 1.01 ± 0.087 | 0.874 ± 0.061 | 1.13 ± 0.15 | 1.06 ± 0.2 | 0.999 (active)
